Consider eight compounds from PubChem BioAssay (NCI).

Holding throughout (assay): NCI-60 one-dose screen, 48 h (100 = growth as untreated, 0 = no growth, -100 = all killed)
One test has as its system NCI-H23 lung. The settings on record: 10 µM unless noted.
A further test deals with NCI-H226 lung. The settings on record: 10 µM unless noted.
A further test concerns NCI-H322M lung. The settings on record: 10 µM unless noted.
The next test deals with HOP-62 NSCLC. The settings on record: 10 µM unless noted.
The test system of another test is NCI-H460 lung. The settings on record: 10 µM unless noted.
The next test concerns HOP-92 NSCLC. The settings on record: 10 µM unless noted.
In the next test the test system is NCI-H522 lung. The settings on record: 10 µM unless noted.
For another test, the system named is A549/ATCC NSCLC. As to conditions: 10 µM unless noted.
For another test, the system named is 786-0 renal. The settings on record: 10 µM unless noted.
The next test relates to COLO 205 colon. As to conditions: 10 µM unless noted.
The test system of the next test is DU-145 prostate. The settings on record: 10 µM unless noted.
The subject of a further test is K-562 leukemia. As to conditions: 10 µM unless noted.
The next test has as its system MALME-3M melanoma. As to conditions: 10 µM unless noted.
The subject of the next test is MDA-MB-231 breast. As to conditions: 10 µM unless noted.
For the next test, the system named is SF-268 CNS. As to conditions: 10 µM unless noted.
The next test has as its system SF-295 CNS. The settings on record: 10 µM unless noted.
The next test concerns SF-539 CNS. The settings on record: 10 µM unless noted.
A further test deals with UACC-257 melanoma. The settings on record: 10 µM.
Another test deals with M14 melanoma. The settings on record: 10 µM unless noted.
The subject of a further test is RXF 393 renal. As to conditions: 10 µM unless noted.

This is part of a sample that, as a whole, favours compounds with a hit. Of some 83,000 tested, about 20% had one in any assay.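 Treatment: one concentration, 48 hours, 96-well format. Scoring: percent growth, with anything below 10 considered active.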 Values without a mark were called inactive. Active and inactive are the calls of the source.

On to `COc1ccc(NC(=O)Cn2cc(CN3C(=O)c4ccc([N+](=O)[O-])cc4C3=O)nn2)cc1`, for which the growth is 99.7% in the test with NCI-H23 lung; 96.4% with NCI-H226 lung; 106% in the test on NCI-H322M lung; 107% in the test with HOP-62 NSCLC; 106% in the test with NCI-H460 lung; 85.6% in the test on HOP-92 NSCLC. For the same compound, the growth is 99.9% in the test on NCI-H522 lung; 102% in the test on A549/ATCC NSCLC; 107% in the test on 786-0 renal; 122% in the test on COLO 205 colon; 113% in the test on DU-145 prostate; 98.1% in the test on K-562 leukemia. Also, the growth is 101% in the test with MALME-3M melanoma; 91.4% in the test on MDA-MB-231 breast; 109% with SF-268 CNS; 113% in the test on SF-295 CNS; 100% in the test with SF-539 CNS; 97.7% in the test with UACC-257 melanoma. Moreover, the growth in the test on M14 melanoma was 108%.

Consider `COc1cc(O)c2c(c1)[C@H]1O[C@@H]1C[C@H](O)[C@H](O)C(=O)/C=C\C[C@H](C)OC2=O`, for which the growth with NCI-H23 lung is 25.7%; with NCI-H226 lung, 37.9%; in the test with NCI-H322M lung it was 85.7%; in the test with HOP-62 NSCLC, 68.7%; in the test with NCI-H460 lung it was 68.1%; in the test with HOP-92 NSCLC it was -8.48% (active). In addition, the growth is 4.82% (active) in the test on NCI-H522 lung; 72.3% in the test on A549/ATCC NSCLC; 66% in the test with 786-0 renal; 9.13% (active) with COLO 205 colon; 55.3% in the test with DU-145 prostate; 29.9% in the test on K-562 leukemia. Moreover, the growth in the test on MALME-3M melanoma is -24.1% (active); in the test with MDA-MB-231 breast, 48.7%; in the test on RXF 393 renal it was 8.74% (active); in the test with SF-268 CNS, 74.4%; in the test on SF-295 CNS it was 81.7%; in the test with SF-539 CNS, 61.7%. For the same compound, in the test on M14 melanoma, the growth was 9.43% (active).

For `Cc1nc(-c2cc3ccccc3c(N3CCN(C)CC3)n2)cs1`, the growth with NCI-H23 lung was 99.9%; with NCI-H226 lung, 101%; in the test on NCI-H322M lung, 106%; in the test on HOP-62 NSCLC, 98.1%; in the test with NCI-H460 lung, 103%; in the test with HOP-92 NSCLC, 61.1%. Moreover, the growth in the test on NCI-H522 lung is 94%; in the test on A549/ATCC NSCLC it was 97.7%; in the test with 786-0 renal, 93.2%; with COLO 205 colon, 88.5%; in the test on DU-145 prostate, 109%; in the test on K-562 leukemia, 91.5%. The growth with MALME-3M melanoma is 96.5%; in the test on MDA-MB-231 breast it was 90.3%; with SF-268 CNS it was 87.3%; with SF-295 CNS it was 93.1%; in the test on SF-539 CNS, 85.2%; in the test with UACC-257 melanoma, 101%. For the same compound, the growth in the test with M14 melanoma was 95.4%.

In the case of `CN(c1ccc(Cl)cc1)S(=O)(=O)c1ccc(-c2cnc(C3CC3)o2)cc1`, the growth in the test with NCI-H23 lung is 23.8%; in the test on NCI-H226 lung it was 14.5%; in the test with NCI-H322M lung, 55%; in the test on HOP-62 NSCLC it was 45.6%; with NCI-H460 lung it was 8.85% (active); in the test on HOP-92 NSCLC, 63.9%. Besides, the growth in the test with NCI-H522 lung was 30.8%; in the test on A549/ATCC NSCLC, 24.3%; in the test with 786-0 renal it was 31.9%; with COLO 205 colon, -7.11% (active); in the test with DU-145 prostate, 15.9%; in the test with K-562 leukemia, 10.4%. The growth was 77.8% in the test with MALME-3M melanoma; 22.3% with MDA-MB-231 breast; 46.5% in the test on RXF 393 renal; 40.2% with SF-268 CNS; 18% in the test with SF-295 CNS; 10.4% with SF-539 CNS. The results for the growth in the test on UACC-257 melanoma and in the test with M14 melanoma were 66.1% and 24.9%, respectively.

For the compound `O=c1c2c(O)cccc2oc2c3c(cc(O)c12)O[C@H]1OC=C[C@@H]31`, the growth in the test with NCI-H23 lung was 59.9%; in the test on NCI-H226 lung, 88.7%; with NCI-H322M lung, 88.4%; with HOP-62 NSCLC it was 82.4%; in the test on NCI-H460 lung, 73.5%; in the test on HOP-92 NSCLC, 88.7%. Besides, the growth in the test on NCI-H522 lung was 79.9%; with A549/ATCC NSCLC, 61%; in the test on 786-0 renal, 98.9%; in the test on COLO 205 colon, 75.1%; in the test on DU-145 prostate, 98%; in the test with K-562 leukemia, 96.2%. Further, the growth in the test on MALME-3M melanoma is 95.2%; in the test with MDA-MB-231 breast, 83.2%; in the test with RXF 393 renal, 99.1%; with SF-268 CNS it was 94.7%; in the test on SF-295 CNS, 89.5%; with SF-539 CNS, 98.4%. The growth in the test on M14 melanoma was 101%.

Consider `CCOC(=O)C1=C(C)Nc2nc3ccccc3n2C1c1cccc(Br)c1` (centres undefined), for which the growth in the test with NCI-H23 lung is 86.7%; in the test with NCI-H226 lung, 102%; in the test on NCI-H322M lung, 97.6%; in the test with HOP-62 NSCLC, 74.3%; with NCI-H460 lung, 89.2%; with HOP-92 NSCLC it was 99.3%. Further, the growth is 37.1% in the test with NCI-H522 lung; 80.7% with A549/ATCC NSCLC; 93.5% in the test with 786-0 renal; 81.6% in the test with COLO 205 colon; 93.3% in the test with DU-145 prostate; 29.9% in the test on K-562 leukemia. Moreover, the growth in the test with MALME-3M melanoma was 51.9%; in the test on MDA-MB-231 breast, 79%; with RXF 393 renal it was 99.7%; with SF-268 CNS, 94.7%; in the test on SF-295 CNS it was 60.7%; with SF-539 CNS it was 85.8%. Further, the figures for the growth with UACC-257 melanoma and in the test on M14 melanoma were 87.1% and 63.4%, respectively.

Take `CCCCCCCCCC[C@@H](C)[C@@H]1CC(=O)N[C@H]([C@@H](C)O)C(=O)N[C@@H](C)C(=O)N[C@H](C)C(=O)N[C@@H](CCC(N)=O)C(=O)N[C@H](Cc2ccc(O)cc2)C(=O)N[C@@H](C(C)CC)C(=O)O1` (some centres undefined): the growth with NCI-H23 lung was 35.6%; in the test with NCI-H226 lung it was 42.1%; in the test on NCI-H322M lung, 89.1%; in the test on HOP-62 NSCLC, 73.9%; with NCI-H460 lung, 63.6%; in the test on HOP-92 NSCLC it was 43.3%. Further, the growth is 36.1% in the test on NCI-H522 lung; 47.6% in the test with A549/ATCC NSCLC; 91.8% in the test on 786-0 renal; 66% with COLO 205 colon; 57.1% in the test with DU-145 prostate; 40.6% in the test on K-562 leukemia. In addition, the growth in the test with MALME-3M melanoma is 65.7%; in the test on MDA-MB-231 breast it was 96.6%; in the test with RXF 393 renal, 97.5%; in the test with SF-268 CNS, 84.8%; in the test on SF-295 CNS it was 36.2%; with SF-539 CNS, 60.5%. For the same compound, the growth with M14 melanoma was 79.4%.

On to `Nc1nc(N)c2c(n1)NC(c1ccccc1)CC(c1ccc(Nc3nc(NCCO)nc(Nc4ccc(Cl)cc4)n3)cc1)=N2` (centres undefined), for which the growth is 41.2% with NCI-H23 lung; 91.9% in the test with NCI-H226 lung; 63.2% in the test with NCI-H322M lung; -69.6% (active) in the test on HOP-62 NSCLC; -80.3% (active) with NCI-H460 lung; -79.1% (active) in the test with HOP-92 NSCLC. The growth was 41% in the test with NCI-H522 lung; 75.7% in the test with A549/ATCC NSCLC; -86% (active) with 786-0 renal; 80.8% with COLO 205 colon; 41.6% with DU-145 prostate; -40.7% (active) in the test on K-562 leukemia. Besides, the growth is -89.6% (active) in the test with MALME-3M melanoma; 73.3% in the test with MDA-MB-231 breast; 76.5% in the test on SF-268 CNS; 46.9% with SF-295 CNS; 71.1% in the test with SF-539 CNS; 113% in the test on UACC-257 melanoma. For the same compound, the growth with M14 melanoma was 81%.
